According to ChEMBL document CHEMBL4888484, “Replenishing the malaria drug discovery pipeline: Screening and hit evaluation of the MMV Hit Generation Library 1 (HGL1) against asexual blood stage Plasmodium falciparum ,using a nano luciferase reporter read-out” (2022):
Several values for one entry are separate records, joined by “and”; a condition that tells them apart may be missing. Equal entries are not always repeated. Among all 4,800 compounds or so, about 420 (8.8%) showed an effect of 50% or more. This excerpt belongs to a sample that is enriched for strong results.

Tested on: Plasmodium falciparum
Test: Confirmatory screen in NF54 nanoGlo assay, in single point, at 2uM, 72h
Format: functional, Erythrocyte
Settings: timepoint 72 hour

Structure (SMILES) | % Inhibition | % Inhibition (2 µM)
Cc1oc(C(=O)N2CC3(CCCC3)c3ccccc32)cc1S(=O)(=O)N(C)C | 4% | –
COc1cc2c(cc1OC)C(Nc1cc(C)ccc1C)=NC(C)(C)C2 | -7% | –
CC(C)(NCc1ccccc1Cl)C(=O)O | 4% | –
Cc1noc(Cl)c1CC(=O)N1CCCC(C)(C)CC1 | 38% | –
COc1ccccc1Nc1c(-c2cccs2)nc2ccccn12 | -2% | –
COc1ccc(-c2nn(-c3ccccc3)c(O)c2C(c2ccc(C(=O)O)cc2)c2c(-c3ccc(OC)cc3)nn(-c3ccccc3)c2O)cc1 | 2% | –
COc1cccc(-c2cc(C(=O)Nc3ccc(F)c(Cl)c3)c3c(C)nn(C)c3n2)c1 | -4% | –
CN([C@H]1CCc2ccccc21)S(=O)(=O)c1ccc2c(c1)CCC2 | 7% | –
CC(C)NC(=O)C(=O)Nc1nccs1 | -14% | –
O=C(Cc1cc(F)c(F)cc1F)N1CCOC[C@H]1c1ncon1 | -3% | –
Cc1c(C(=O)NCCc2ccc(Cl)cc2)oc2ccc3c(c12)[C@@H](O)CC(C)(C)O3 | 4% | –
CCCN(Cc1c(C)nn(-c2ccccc2)c1N1CCN(CC)CC1)S(=O)(=O)c1ccc(C)cc1 | -5% | –
CCCn1c(C)cnc1C1CN(S(=O)(=O)c2ccc(C)c(F)c2)C1 | -6% | –
CC12CN(S(=O)(=O)c3ccc4c(c3)OCCO4)C3(C(=O)OCc4ccccc4)CC1CCC23C (stereo unspecified) | 59% | –
CCOc1cccc(CNC(=O)c2nn[nH]c2Nc2ccc(C)c(C)c2)c1 | 1% | –
CCc1ccc(-c2cc3n(n2)C[C@@](C)(C(=O)NC2CCCCC2)N(c2cc(C)cc(C)c2)C3=O)cc1 | 74% | –
O=C(O)c1cc(N2CCC(Cc3ccccc3)CC2)ccc1NC(=O)C1CCC1 | -14% | –
COc1cc(CNCc2cccs2)ccc1OCc1ccccc1C | -7% | –
Nc1ncnc(NCc2cccnc2OCC(F)F)c1Cl | 7% | –
COc1ccc(CCNc2oc(-c3cccnc3)nc2C#N)cc1OC | 31% | –
O=c1nc2n(nc1-c1ccccc1)C1(CCC1)Nc1ccccc1-2 | 74% | –
CCN1c2cc(C(=O)Nc3ccc(OC)cc3OC)ccc2C(=O)N2CCCC[C@H]21 | 8% | –
Cn1ccnc(N[C@@H](COc2ccccc2F)c2ccccc2)c1=O | -7% | –
O=C(Nc1ccc(N2CCn3c(nc4cc(Cl)ccc43)C2)cc1)c1ccc(F)cc1 | -6% | –
O=C(Oc1cccc2cccnc12)c1ccc(-c2ccccc2)cc1 | 2% | –
CCC(C)(CC)[C@@](O)(C#CC[N+]1(Cc2ccccc2Cl)CCCCC1)c1ccccc1 | 4% | –

Structure (SMILES) | % Inhibition | % Inhibition (2 µM)
Cn1ccnc1CN1CCC[C@@](O)(CNS(=O)(=O)c2cccs2)CC1 | -10% | –
COc1ccc(-c2nccn3cc(C(=O)N4CCN(c5cccc(OC)c5)CC4)nc23)cc1 | -6% | –
Cc1cc(=O)[nH]c(-n2nc(C3CC3)cc2NC(=O)C(C)(C)Oc2ccc(Cl)cc2)n1 | 85% | –
COc1ccc(-c2c[n+](-c3ccc(Cl)cc3)c3n2CCCCC3)cc1 | 60% | –
O=S(=O)(c1ccc(F)c(Cl)c1)N1CC[C@H](Oc2ccncc2Cl)C1 | 75% | –
CCc1nc(C)nc(N2CCN(C[C@H](O)COc3ccccc3C)CC2)c1Cc1cccc(C)c1 | 7% | –
O=C1CCCc2nc3[nH]n(-c4ccccc4)c(=O)c3cc21 | 8% | –
Cc1cc(NC(=O)Cn2ncnc2-c2cccc(C#N)c2)n(C)n1 | -1% | –
O=C(NCc1ccco1)c1cc2c(Cl)ccc3c2n1CCO3 | -1% | –
C[C@H]1CS(=O)(=O)C[C@H]1NC(=O)Nc1ccc2ccoc2c1 | -5% | –
CN(C)c1ccc(-c2nc([C@H]3CCOC3)cs2)cc1 | 6% | –
O=S(=O)(c1ccco1)N1CC[C@H](Oc2ccccc2)C1 | 2% | –
O=C(Nc1cccnc1)c1ccc(-c2ccc(Cl)c(Cl)c2)o1 | 91% | –
O=C1NC(=O)C2(CCN(C(=O)C3CC4CCC3C4)CC2)N1 (stereo unspecified) | -7% | –
COc1ccc(-c2noc(Cn3c(=O)c4ccccc4n(CC(=O)Nc4cc(Cl)ccc4C)c3=O)n2)cc1 | -3% | –
COc1cccc(-c2nc(C)c(C(=O)Nc3n[nH]c(CC(C)C)n3)s2)c1 | – | 78% and 70%
Cc1ccc(-c2cc(O)cc(CC[C@H]3CCCCN3)c2)c(C)n1 | 53% | –
Cc1cccc(CC(=O)N[C@@H](C)CCC(=O)O)c1 | 4% | –
CCOC(=O)c1cc(F)cc(S(=O)(=O)Nc2ccnc3ncnn23)c1 | 34% | –
COc1ccc2[nH]c3c(c2c1)CC(C(=O)O)NC3c1ccc(OC)c(CN2CCN(c3ccccc3F)CC2)c1 (stereo unspecified) | 76% | –
CN1CCC(Nc2ncnc3c2cnn3C)C1c1ccc(Cl)cc1 (stereo unspecified) | 4% | –
CC(C)Oc1cccnc1C(=O)N(C)c1cnn(C)c1 | -5% | –
Brc1cccc(-c2ccc(-c3cc(-c4ccccc4)nnc3-c3ccccc3)o2)c1 | 31% | –
CC(C)(C)OC(=O)N1CCc2ncn(Cc3ccc(F)cc3)c(=O)c2C1 | -7% | –
O=C(NCCCN1CCOCC1)c1ccc(-c2cnc(NC3CCCCC3)nc2)cc1 | -8% | –
CN(C)CCCNCc1ccc(Cl)cc1Cl | -3% | –

Structure (SMILES) | % Inhibition | % Inhibition (2 µM)
CCC(=O)N(CCN(C)C)Cc1c(-c2ccccc2)noc1N1CCCCC1 | 10% | –
Cn1c(N)c(S(=O)(=O)N2CCN(c3ccccc3Cl)CC2)c(=O)n(C)c1=O | 61% | –
Cc1cc(C)nc([C@@H](C#N)C(=O)c2ccnc(OCC(F)F)c2)n1 | -7% | –
O=c1[nH]c(=O)n(S(=O)(=O)c2ccccc2)cc1F | 92% | –
Cc1ccc(C2=NC3(CCCC3)NC2=O)cc1 | 3% | –
CNC(=O)Cc1c(Cl)cccc1Cl | 1% | –
Cc1cccc(NC(=O)CS(=O)(=O)Cc2cc(Cl)cc3c2OCOC3)c1C | -10% | –
Cc1ccc(C(=O)N2CC(C)CC(C)C2)cc1NCc1ncc[nH]1 (stereo unspecified) | 8% | –
CN(C)CCCNCc1ccccc1F | -2% | –
Clc1cc(CNCCc2ccccc2)ccc1OCc1ccccc1 | -6% | –
Cn1ccc(NC(=O)C(=O)N2CC[C@H](c3ccco3)C2)n1 | -1% | –
Cn1cc(CNC(=O)NCC2(Cc3ccccc3)CCC2)cn1 | -4% | –
CC[C@H](C)N1CCN(Cc2cccc(Oc3ccccc3)c2)CC1 | -6% | –
Cc1ccc(N2CCN(c3c(C(=O)N4CCCCC4)cnc4ccc(F)cc34)CC2)cc1 | -8% | –
CC(C)c1ncsc1C(=O)NC(C)(C)C(=O)NCC1CCCC1 | -13% | –
Cc1cc(C)n2cc(COC(=O)Cn3c(C)cc4ccccc43)nc2n1 | -2% | –
Oc1cc(-c2ccc(F)cc2)nn1-c1nc2ccccc2[nH]1 | -9% | –
Cn1ccc(NC(=O)C(=O)c2ccc(-c3ccccc3)cc2)n1 | 1% | –
Cc1ccc(/N=C(\N)C(Cl)(Cl)Cl)c(C)c1 | -2% | –
CCc1nnc(NC(=O)C2CC2c2ccccc2)s1 (stereo unspecified) | -3% | –
c1ccc(Oc2ccnc(NCC34COCCN3CCOC4)n2)cc1 | -10% | –
Cc1nn(-c2nc3ccccc3[nH]2)c(O)c1CCC(C)C | 68% | –
CCOC(=O)c1cc(-c2ccccc2)n(NC(=O)COc2ccc(Cl)cc2)c1C | -11% | –
Oc1ccccc1CNc1cccc2cccnc12 | 98% | –
COc1c(Cl)cc(Cl)cc1CNC(C)C | 4% | –
CC[C@@H](CO)NC(=O)Nc1cccc(C)c1 | 5% | –

Structure (SMILES) | % Inhibition | % Inhibition (2 µM)
COCc1cc(C)n(CC#N)c(=O)c1C#N | 11% | –
Cc1c(Cl)c(C(F)(F)F)nn1[C@@H](C)C(=O)NC1CCN(C(C)C)CC1 | -4% | –
Cc1cc(C(=O)Nc2ccc(Br)c(C)n2)no1 | -12% | –
Cc1nc(COc2nc(C(C)(C)C)no2)cs1 | -10% | –
O=C(C[C@H]1CCN(C(=O)c2cc(F)ccc2F)C1)NC1CC1 | -2% | –
c1ccc(NC(Nc2nnn[nH]2)=C(c2ccccc2)c2ccccc2)cc1 | 0% | –
CCc1cc(=O)[nH]c(-n2nc(C3CC3)cc2NC(=O)C2CCCCC2)n1 | 88% | –
CN1CCN(c2nc(-c3cccc(C(F)(F)F)c3)nc3c2cnn3Cc2ccccc2)CC1 | -4% | –
NC(=O)c1cccc(NC(=O)CC2=CCCCC2)n1 | -11% | –
CC(C)C(NC(=O)COc1ccccc1)C(=O)NCC(c1ccccc1Cl)c1c[nH]c2ccccc12 (stereo unspecified) | 69% | –
C[C@@H](CN)N(C)c1ccnc2cc(Br)cnc12 | 98% | –
COc1cccc(C(=O)C[n+]2cc(-c3ccc(Br)cc3)n(C)c2N)c1 | -3% | –
CC1(C)C2OCCCC2C1(N)C(=O)Nc1cn[nH]c1 (stereo unspecified) | 4% | –
N#Cc1c(-c2ccccc2)cc(-c2ccccc2)nc1S(=O)(=O)Cc1ccccc1 | 35% | –
Cc1ccc(C(=O)N2CCC(N3C(=O)[C@H]4CCCN4C3=O)CC2)cc1 | -9% | –
c1ccc(CC2=NCCc3ccccc32)cc1 | 65% | –
Cc1cc(C(=O)NCc2ccco2)nn1C(F)F | -13% | –
CC(=O)c1cccc(NC(=O)Cn2c(=O)n(CCc3ccccc3)c(=O)c3ccccc32)c1 | 7% | –
O=C(C[C@@H]1C(=O)Nc2nc(N3CCOCC3)[nH]c(=O)c21)Nc1ccc(Cl)cc1 | 9% | –
CCN1CC(=O)N[C@H]2CN(C(=O)CCn3ccnc3C)CC[C@@H]2OCc2cccc(c2)Oc2cc(OC(C)C)cc(c2)C1=O | 9% | –
O=C(CN1CCOC2CCCCC21)N1CCOC2CCCCC21 (stereo unspecified) | -9% | –
NCc1cccc(C(=O)N2CCc3cc4ccc3[C@@H]2c2cccc(c2)OCCCNC(=O)c2cc(ccc2O)O4)c1 | 93% | –
CC[C@H]1C[C@@H]1CNC(=O)c1cccc(NC(=O)c2ccco2)c1 | -7% | –
